{
  "source": "PubChem BioAssay (NCATS)",
  "note": "Inconclusive results are not listed.",
  "data": [
    {"test": "qHTS Assay for Lipid Storage Modulators (AID 1519)", "conditions": "Drosophila S3 cells, BODIPY lipid droplet/cell ratio, laser cytometry; measured here: cell count channel max response; cells loaded with oleic acid", "method_in_brief": "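Cells seeded at 5,000 per well were treated with compounds over a concentration series and loaded with oleic acid (400 uM, as added). Lipid droplet fluorescence (488 nm excitation, 500-530 nm channel) was read by laser-scanning cytometry and normalized to 20 uM Triacsin C.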", "units": {"max response": "%"}, "values": [
      {"smiles": "N#Cc1cccc(-c2nc3cnc(N4CCOCC4)nc3n(C3CC3)c2=O)c1", "max response": 17.6},
      {"smiles": "CCNc1ncc2nc(-c3cc(F)cc(F)c3)c(=O)n(C)c2n1", "max response": -4.13},
      {"smiles": "CC(=O)NCCNc1ccnc(-c2ccccc2C(F)(F)F)n1", "max response": 8.35},
      {"smiles": "CCNc1ncc2nc(-c3cc(F)cc(F)c3)c(=O)n(C[C@H]3CCCO3)c2n1", "max response": 13.4},
      {"smiles": "COc1cccc(-c2cncnc2N(C)Cc2ccco2)c1", "max response": 38},
      {"smiles": "COc1ccccc1-c1ccc2ncnc(NC3CCNCC3)c2c1", "max response": 10.6},
      {"smiles": "O=c1cnc2cnc(N3CCOCC3)nc2n1C1CC1", "max response": 8.4},
      {"smiles": "CCNc1ncc2nc(C)c(=O)n(-c3ccc(OC)cc3)c2n1", "max response": 11.9},
      {"smiles": "CCNc1ncc2nc(C)c(=O)n(Cc3cccs3)c2n1", "max response": -9.24},
      {"smiles": "Cn1c(=O)c(-c2cccs2)nc2cncnc21", "max response": 18.7},
      {"smiles": "CN(C)c1ncc2ncc(=O)n(C3CC3)c2n1", "max response": 15.8},
      {"smiles": "CCNc1ncc2nc(C)c(=O)n(Cc3ccc(F)cc3)c2n1", "max response": 23.4},
      {"smiles": "CN(C)C(=O)c1ccc(-c2nc(NC3CCNCC3)c3ccccc3n2)cc1", "max response": 14.8},
      {"smiles": "COc1ccccc1CNc1ncncc1-c1cccnc1", "max response": 11.7},
      {"smiles": "COc1cccc(Nc2ncc3nc(C)c(=O)n(C)c3n2)c1", "max response": 5.56},
      {"smiles": "Cc1cnc(CNc2ncncc2-c2cccc(C#N)c2)cn1", "max response": 20.9},
      {"smiles": "Cc1nc2cnc(Nc3ccccc3)nc2n(C2CC2)c1=O", "max response": -13.6},
      {"smiles": "CCNc1ncc2nc(C)c(=O)n(C3CC3)c2n1", "max response": 6.66},
      {"smiles": "CCNc1ncc2nc(-c3cn(C)c4ccccc34)c(=O)n(-c3ccc(OC)cc3)c2n1", "max response": 20.6},
      {"smiles": "CN(C)C(=O)c1ccc(-c2cncnc2N2CCNCC2)cc1", "max response": 16.8},
      {"smiles": "Cc1noc(C)c1-c1ccc2ncnc(NC3CCNCC3)c2c1", "max response": 3.61},
      {"smiles": "CCNc1ncc2nc(C)c(=O)n(C)c2n1", "max response": 22.7},
      {"smiles": "COc1ccc(CNc2ncncc2-c2cccnc2)c(OC)c1", "max response": 18.2},
      {"smiles": "COc1ccc(-n2c(=O)cnc3cnc(N4CCOCC4)nc32)cc1", "max response": 0.0679},
      {"smiles": "Fc1ccc(Nc2ncncc2-c2ccoc2)cc1", "max response": 9.18},
      {"smiles": "Cn1c(=O)cnc2cnc(OCc3ccccc3)nc21", "max response": 18.8},
      {"smiles": "COc1cccc(Nc2ncc3nc(C)c(=O)n(CCc4ccccc4)c3n2)c1", "max response": -10.5},
      {"smiles": "COc1ccc2[nH]cc(CCNc3ncncc3-c3c(C)noc3C)c2c1", "max response": 11.1},
      {"smiles": "Cc1noc(C)c1-c1cc(Nc2ccccc2)ncn1", "max response": 15.2},
      {"smiles": "COc1ccc(Oc2ncc3ncc(=O)n(C)c3n2)cc1", "max response": 9.26},
      {"smiles": "COCCNc1cc(-c2ccccc2C)ncn1", "max response": 3.79},
      {"smiles": "CS(=O)(=O)Nc1cccc(-c2cncnc2Nc2ccc(F)cc2)c1", "max response": 21.9},
      {"smiles": "c1ccc2c(NC3CCNCC3)nc(-c3ccoc3)nc2c1", "max response": 5.08},
      {"smiles": "c1csc(CNc2cc(-c3ccoc3)ncn2)c1", "max response": 26.5},
      {"smiles": "COc1ccc(CNc2cc(-c3ccoc3)ncn2)c(OC)c1", "max response": 31.5},
      {"smiles": "O=c1cnc2cnc(Nc3ccccc3)nc2n1Cc1ccc(F)cc1", "max response": 9.12},
      {"smiles": "Fc1ccc(Nc2ccnc(-c3ccoc3)n2)cc1", "max response": 9.29},
      {"smiles": "COc1ccccc1-c1cc(NCc2ccccc2)ncn1", "max response": 10.9},
      {"smiles": "N#Cc1cccc(-c2cncnc2NCc2cccs2)c1", "max response": 15.7},
      {"smiles": "CNc1cc(-c2c(C)noc2C)ncn1", "max response": 25.8}
    ]}
  ]
}
